According to the supplement of paper PMC6555819:

Tests used:
Test in all cases: PBM binding z-score (relative to random genomic background probes); higher = stronger binding; sequences stand for … in GC…GCGATTGACAGCGTAGAATGAAGG
[1] = test system: RARg homodimer (NR concentration 270 nM)
Procedure, shortened: (§1)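 Probes were double-stranded and carried 34-nt variable regions with direct-repeat seeds, single-nucleotide variants, half-site ablations and random human genomic background sequences, printed on custom Agilent 4×180K protein-binding microarrays. Arrays were incubated 1 h with ligand-free nuclear receptor dimers in PBS pH 7.4, 2% milk, 0.02% Triton X-100, 1 mM DTT, 0.2 mg/mL BSA and 0.4 mg/ml salmon testes DNA. Antibodies against each partner (one per run) detected binding, and scanned fluorescence was regression-normalized. Binding z-scores use the random background probes as reference.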

[2] = test system: RXRa DBDmut IVT, anti-RXR (DBD mutation: RXRa K156A/R161A, NR concentration 90 nM)
Procedure, shortened: as §1

[3] = test system: RXRa homodimer (NR concentration 180 nM)
Procedure, shortened: as §1

[4] = test system: THRa:RXRa (NR concentration 90 nM, RXRa partner concentration 90 nM)
Procedure, shortened: as §1

[5] = test system: THRa homodimer (NR concentration 90 nM)
Procedure, shortened: as §1

[6] = test system: VDR homodimer (NR concentration 270 nM)
Procedure, shortened: as §1

| Sequence | PBM binding z-score [1] | PBM binding z-score [2] | PBM binding z-score [3] | PBM binding z-score [4] | PBM binding z-score [5] | PBM binding z-score [6] |
| --- | --- | --- | --- | --- | --- | --- |
| GCTTAAGGGTCAAAGGTTATAGCATGAATAGAAT | 7.11 | 3.54 | 9.83 | 4.14 | -0.296 | 2.8 |
| CGTCAAAGGTCAAGGTAACGTAACAGAAAGCAGC | 8.73 | 3.48 | – | 4.25 | 1.83 | 1.62 |
| CGTCCAAGGTCAAAGGTCAATGAAGAGATGACGG | 8.5 | 3.93 | – | – | 2.5 | 3.6 |
| CAAACGAGGTCAAGGTCAAAGTCGGTTTGTGCCA | 8.18 | 4.52 | – | – | 4.79 | 6.15 |
| ATCGAAAGGTCAAAGGTGAGTATACCCACCCGAA | 8.44 | 3.46 | – | 4.31 | 0.712 | 2.97 |
| CAAACTAGGTCAAAAGGTCAAAGTCCGCTTCCCG | 8.65 | 2.66 | – | 4.48 | 1.87 | 3.77 |
| CAAACAAGGTCAAAGGTCAAAGTCGAGCCAACCA | 8.75 | 4.5 | – | – | 2.79 | 5.62 |
| CAAACAAGGTCACCGGAAGGTCAAAGTCCGCATG | 8.72 | 4.24 | – | – | 4.44 | 5.94 |
| GCTTACGGGTCAAAGGTCATAGCATGAATAGAAT | 7.46 | 3.56 | – | – | 1.04 | 3.19 |
| CAAAATAGGTCACCGGAAGGTCAAAGTCCGCATG | 8.46 | 2.03 | – | 4.65 | 1.82 | 3.41 |
| ATCGAAAGGTCATGAGGTGAGTATACAGAAAGGC | 8.01 | 3.11 | – | 4.37 | 1.95 | 2.68 |
| CCTGCTAGGTCAAAGGTCAGCTAAAGCAGCTCGC | 7.57 | 2.83 | – | 4.6 | 1.41 | 1.75 |
| TGTCAAAGGTCAAAGGTAACGTAAGTATCCACAC | 8.8 | 3.15 | – | 4.47 | 0.695 | 2.81 |
| CAAAATAGGTCAAAGGTCAAAGTCGAGCCAACCA | 7.97 | 2.84 | – | 4.79 | 1.18 | 2.93 |
| CCTTAGGGGTCACTCCAGGTTATAGCATCGGAGT | 7.07 | 4.21 | – | – | 0.963 | 4.35 |
| CAAACAAGGTCACAGAGGTCAAAGTCCGTGCGTA | 9.05 | 4.67 | – | 5.03 | 4.36 | 9.97 |
| CCTTACGGGTCACGAGGTCATAGCACGACGAGCG | 6.74 | 3.05 | – | 4.58 | 3.43 | 4.83 |
| TATACGGGGTCAAAGGCCAGAGTACGAATGTCGA | 6.78 | 4.48 | – | 4.43 | 1.72 | 5.21 |
| TCTCGGAGGTCACGAAAGGTCAGAGCTCGACATC | 9.26 | 3.38 | – | – | 2.36 | 3.58 |
| CAAACGAGGTCACCGGAAGGTCAAAGTCCGCATG | 8.7 | 4.24 | – | – | 4.61 | 6 |
| CAAACAAGGTCACGAAAGGTCAAAGTCGAATGAC | 9.5 | 4.12 | – | 5.17 | 3.65 | 5.74 |

| Sequence | PBM binding z-score [1] | PBM binding z-score [2] | PBM binding z-score [3] | PBM binding z-score [4] | PBM binding z-score [5] | PBM binding z-score [6] |
| --- | --- | --- | --- | --- | --- | --- |
| AGTCAAAGGTCATCTAGGTAACGTAAGATATGCT | 7.77 | 3.31 | – | 4.7 | 1.42 | 2.52 |
| ATCGAAAGGTCAAGGTGAGTATAGAGAAAGGGAA | 8.56 | 2.66 | – | 4.3 | 1.8 | 1.84 |
| CGTCCGAGGTCAAGGTCAGTGAAAGAGACTCGAA | 7.79 | 4.19 | – | 4.37 | 3.97 | 4.69 |
| CAAACGAGGTCACAGAGGTCAAAGTCCGTGCGTA | 9.3 | 4.98 | – | – | 5.02 | 10.5 |
| TGTCAAAGTTCAAAGGTCACGTAAGTATCCACAC | 9.03 | 4.57 | – | – | 1.88 | 5.69 |
| AATACGGGGTCATCGTAGGCCAGAGTACGCACAG | 7.15 | 4.86 | – | 4.99 | 2.62 | 6.13 |
| TGTCAAAGTTCAAAGGTTACGTAAGTATCCACAC | 6.76 | 4.3 | – | 4.44 | 0.193 | 4.2 |
| TTACCAAGGTCAAAGGTCGTTGATGCACGCCTTG | 6.63 | 3.96 | – | 4.73 | 2.76 | 4.36 |
| CGTCCAAGGTCAAAGGTCATTGAAGAGATGACGG | 8.52 | 4.24 | – | – | 3.04 | 5.06 |
| CAAACGAGGTCAAAGGTCAAAGTCGAGCCAACCA | 8.66 | 4.97 | – | – | 3.26 | 6.2 |
| CGTCAAAGGTCATAGGAGGTCAGTGAAGACAGAT | 8.6 | 3.88 | – | – | 1.85 | 3.84 |
| CCTTAGGGGTCACTGACAGGTTATAGCATTTGGA | 7.67 | 4.43 | – | 4.27 | 0.822 | 3.55 |
| CGTCAAAGGTCAGAGAGGTCAGTGAATGCCGAGT | 9.03 | 3.48 | – | 4.37 | 1.6 | 5.19 |
| CAAACGAGGTCAAGAGGTCAAAGTCCGCTTCCCG | 8.65 | 4.19 | – | – | 4.11 | 6.32 |
| ACTTAGGGGTCAACGAGGTTATAGCACGCGTATA | 7.64 | 4.82 | – | – | 1.8 | 6.45 |
| ACTCGGAGGTCAAAGGTCAGAGCTACGCCAGTGA | 8.15 | 3.82 | – | – | 1.5 | 3.99 |
| TATACAGGGTCAAAGGTCAGAGTACGAATGTCGA | 7.28 | 3.34 | – | – | 1.79 | 4.33 |
| CTCGAAAGGTCATGCTCAGGTGAGTATACCAAAC | 8.47 | 3.44 | – | 4.72 | 1.61 | 2.44 |
| GCTTAGGGGTCAAAGGTTATAGCATGAATAGAAT | 7.06 | 4.82 | – | 4.68 | 0.683 | 4.44 |
| CCTTAAGGGTCACGAGGTTATAGCACGACGAGCG | 7.23 | 3.17 | – | 4.24 | 1.24 | 2.91 |
| CGTCAAAGGTCAAAGGTCAGTGAAGAGATGACGG | 9.73 | 4.01 | – | 4.94 | 1.08 | 3.49 |
